Assay outcomes from PubChem.
LmPK inhibitor – LmPK (Leishmania mexicana) enzyme inhibition | actives 0.37% (n = 290,000) | purified LmPK, Kinase-Glo ATP luminescence, 1 h | AID 1721 | Potency, µM (highest dose often 57.5 µM), for inactives: at the top dose activity change, negative = inhibition, hits mostly inhibitors; also: % is scaled to controls: 0 for no effect and ±100 for the full control effect
Target sequence (Q27686 whole entry, looked up): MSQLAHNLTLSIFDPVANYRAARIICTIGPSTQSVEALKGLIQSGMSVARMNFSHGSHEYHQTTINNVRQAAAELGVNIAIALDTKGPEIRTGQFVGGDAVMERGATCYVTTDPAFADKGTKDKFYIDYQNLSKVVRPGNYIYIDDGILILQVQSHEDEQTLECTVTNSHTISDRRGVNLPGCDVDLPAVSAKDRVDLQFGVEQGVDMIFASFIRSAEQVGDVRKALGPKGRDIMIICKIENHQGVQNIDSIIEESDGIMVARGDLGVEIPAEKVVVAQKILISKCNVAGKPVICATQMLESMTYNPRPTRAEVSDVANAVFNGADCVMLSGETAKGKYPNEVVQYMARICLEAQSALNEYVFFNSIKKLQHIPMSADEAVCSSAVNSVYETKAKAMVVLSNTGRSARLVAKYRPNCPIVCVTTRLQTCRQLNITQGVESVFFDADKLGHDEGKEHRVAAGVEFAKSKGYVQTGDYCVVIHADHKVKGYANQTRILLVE
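ATP generated from ADP (0.1 mM) and PEP (0.5 mM) by 0.1 nM LmPK over 1 h at room temperature (pH 7.2 imidazole buffer) was detected by coupled luciferase luminescence. Values were normalized to uninhibited and no-enzyme wells.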
TbPYK inhibitor – blocks Trypanosoma brucei pyruvate kinase; actives 0.12% (n = 410,000); Potency, µM (top dose mostly 76.8 µM), without a hit: top-dose activity, negative = inhibition, hits mostly inhibitors; TbPYK enzyme, Kinase-Glo Plus ATP luminescence, 45 min; Q57TT1; also: % is scaled to controls: 0 for no effect and ±100 for the full control effect; nearly all actives have a fitted effect of over 50% in size
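Activity of T. brucei pyruvate kinase was followed by Kinase-Glo Plus luminescence after the enzyme reacted 45 min at room temperature with 130 uM ADP (final) and substrate. Test compounds were added before ADP at multiple concentrations.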
RE007 growth inh – less growth of the S. pombe RE007 Vpr strain; S. pombe RE007 Vpr strain, BacTiter-Glo ATP luminescence, 24 h; Potency, µM (titrated, usually from 92.2 µM), inactives show at the highest dose activity change, negative = less growth, most hits filed as inhibitors; AID 651644; actives 0.21% (n = 360,000); active = well fitted falling curve with a large enough effect; inconclusive = small, poorly fitted or top-dose-only effect; inactive = no such curve, though single readings can be large or run the other way; also: % is scaled to controls: 0 for no effect and ±100 for the full control effect; nearly all actives have a fitted effect of over 50% in size
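Fission yeast strain RE007, carrying one chromosomally integrated HIV-1 vpr copy, was seeded at OD 0.01 in PMG+AL medium with 23 nL pinned compound. After 24 h at 30 °C and 99% humidity, viability was read by BacTiter-Glo luminescence.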
SARS PLpro yeast – blocks SARS-CoV papain-like protease in a yeast assay; S. cerevisiae expressing SARS-CoV PLpro, growth rescue; actives 0.19% (n = 330,000); Potency, µM (highest dose often 32.9 µM), for inactives: top-dose activity, positive = growth rescue, usual class: activators; calls by dose curve; also: 0% is about no effect; nearly all actives have a fitted effect of over 55% in size
Sm TGR block – S. mansoni TGR enzyme inhibition; purified TGR, DTNB reduction, TNB absorbance 405 nm; AID 485364; Q962Y6; Potency, µM (titrated, usually from 114 µM), for the others: at the highest dose activity change, negative = inhibition, usual class: inhibitors; actives 3% (n = 360,000); also: % is scaled to controls: 0 for no effect and ±100 for the full control effect; nearly all actives have a fitted effect of over 60% in size
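First, TGR (20 nM dispensed) and NADPH were mixed with compound. Second, a 15 min room-temperature incubation followed. Third, further NADPH and then DTNB were added to start the reaction. Finally, TNB absorbance was monitored kinetically.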
NS1 function inh – inhibitors of influenza NS1 protein function; Potency, µM (doses to about 46.1 µM), without a hit: top-dose activity, positive = more growth; actives 0.4% (n = 270,000); AID 2326; calls by dose curve; also: actives are rising curves; nearly all actives have a fitted effect of over 50% in size
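In this qHTS, NS1 from influenza A is expressed in budding yeast, where it slows growth. Cells are switched from glucose to 2% galactose medium (pH 6.0, -URA), treated with compound, and growth recovery is read at OD600.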
Starred values were filed as active, the others as inactive; ? = inconclusive; / = no result shown; [ ] = another dose, or the depositor's remark. A selection: hits, their analogues and other compounds. The true share with any hit is near 3.3%. Unless noted, calls follow the shape of the dose curve; as a rule, active = well fitted curve in the direction sought with a large enough effect; inconclusive = small, poorly fitted or top-dose-only effect, or another doubt; inactive = no such curve, though single readings can be large; an effect the other way counts as inactive or inconclusive. Potency is read from the fitted curve at half-maximal effect.

SMILES	LmPK inhibitor	TbPYK inhibitor	RE007 growth inh	SARS PLpro yeast	Sm TGR block	NS1 function inh
O=C(Nc1ccccc1)c1ccc2nc(-c3ccco3)c(-c3ccco3)nc2c1	0.1%	?	-5.5%	-0.3%	3.16µM*	-40.1%
CCOC(=O)c1sc2nc(CC(=O)OC)nc(NCCN3CCOCC3)c2c1C	0.5%	-2.4%	0.5%	-3.4%	25.1µM*	-2.0%
CN1CCN(C(=O)C2CCC(=O)N(Cc3cccc(C(F)(F)F)c3)C2)CC1 (stereo not drawn)	-6.5%	8.7%	?	3.4%	7.94µM*	11.9%
Nc1[nH]c(=S)[nH]c(=O)c1N=Nc1c(Br)cc(S(N)(=O)=O)cc1Br	/	/	/	/	/	-0.1%
O=C(CSc1n[nH]c(=O)[nH]c1=O)c1cccc([N+](=O)[O-])c1	2.4%	-7.4%	-3.2%	0.6%	-22.2%	7.6%
C=CCC(C=C)S(=O)(=O)c1ccc(C)cc1 (stereo not drawn)	0.8%	-8.1%	0.6%	4.7%	-19.8%	-10.3%
Cc1cccc(C2C=C(c3ccc(C)c(C)c3)Nc3nnnn32)c1 (stereo not drawn)	/	0.7%	/	/	39.8µM*	/
CC(=O)c1ccc(NC(=O)c2ccc(-c3nc(COc4ccc(C)cc4)c(C)o3)cc2)cc1	/	-5.1%	/	/	10.7%	/
COP(=O)(Cc1ccc(C#N)o1)OC	2.6%	0.6%	9.5%	0.6%	22.4µM*	4.7%
CC(C)n1c(NCCO)nc2ccccc21	1.7%	1.8%	2.5%	0.3%	7.8%	-3.4%
O=C(C=Cc1ccccc1Cl)c1ccccc1	/	-5.1%	-13.1%	/	/	/
COc1ccc(CCNC(=O)c2ccc3c(c2)CCN3S(=O)(=O)c2ccc(Cl)cc2)cc1	/	-1.8%	/	/	0.5%	/
CCOP(=O)(OCC)c1cccc(P(=O)(c2ccccc2)c2ccccc2)c1O	-9.2%	2.2%	1.9%	2.8%	0.4%	6.0%
O=C(Nc1cccc(Cl)c1)c1cc(N=Nc2ccc([N+](=O)[O-])cc2Cl)ccc1O	14.1µM*	?	-20.3%	-4.8%	2.1%	-5.9%
CC(=O)N1c2ccccc2C(CBr)=CC1(C)C	3.1%	2.6%	1.3%	0.9%	12.6µM*	0.9%
CS(=O)(=O)c1sc(C#N)c2c1C(=O)CC(c1ccccc1)C2 (stereo not drawn)	-1.4%	4.3%	-3.9%	-6.3%	0.316µM*	-70.8%
CCOc1ccc(NC(=O)c2oc3ccccc3c2NC(=O)Cc2cccs2)cc1	/	-5.9%	/	/	-2.6%	/
Cc1ccc(NC(=O)CCn2cccc2)cc1Cl	3.4%	-10.0%	-9.1%	-9.8%	35.5µM*	-8.8%
COc1cccc(CNC(=O)c2c(C)nn(-c3cccc(C)c3)c2-n2cccc2)c1	/	-6.9%[15.4 µM]	/	/	5.1%	/
CCCc1nc2sc3c(c2c(=O)n1NC(=O)c1ccco1)CC(C)(C)OC3	0.7%	4.4%	-1.6%	-9.2%	11.2µM*	-1.0%
CCOC(=O)C1=C(c2ccccc2)NC(SC)=C(C#N)C1c1ccco1 (stereo not drawn)	3.3%	0.1%	-10.1%	3.9%	35.5µM*	0.2%
Cc1ccc(-c2c(C(=O)NCCc3ccccc3)oc(=O)c3ccccc23)cc1	/	-17.1%	/	/	2.1%	/
CCCCCCn1c(SCCCC)nc2c1c(=O)[nH]c(=O)n2C	0.1%	8.6%	5.0%	-1.8%	-13.4%	4.9%
O=C1CC(N2CCN(Cc3ccccc3)CC2)C(=O)N1c1ccccc1 (stereo not drawn)	1.9%	2.7%	-5.0%	-4.6%	?	1.6%
CCOC(=O)c1cnc(Nc2nc3ccccc3o2)nc1C	14.1µM*	?	-8.9%	-0.4%	1.2%	7.7%
SMILES	LmPK inhibitor	TbPYK inhibitor	RE007 growth inh	SARS PLpro yeast	Sm TGR block	NS1 function inh
CCOC(=O)C1=C(C)N(c2ccc(OC)cc2)C(=O)/C1=C\c1ccc(O)c(OCC)c1	31.6µM*	-25.0%	-2.2%	-0.3%	4.47µM*	7.1%
Cc1nn(C)c(C)c1CN(C)C(=O)c1cc2nc(-c3ccco3)cc(C(F)(F)F)n2n1	20.7%	-4.1%	-6.0%	1.4%	12.6µM*	-6.3%
CC(C)(C)c1ccc(C2Sc3ccccc3NC3=C2C(=O)c2ccccc23)cc1 (stereo not drawn)	/	-5.7%	/	/	-3.3%	/
O=c1[nH]c2ccc(NCc3ccccc3OCc3ccc(Cl)cc3)cc2[nH]1	-0.8%	-6.6%	-8.1%	-1.7%	?	21.4%
CN(Cc1ccccc1)c1nc2c(S(=O)(=O)c3ccccc3)nnn2c2ccsc12	/	2.0%	/	/	9.8%	/
CCCCCC1CC(CC#CCN2CCOCC2)C(=O)O1 (stereo not drawn)	-8.0%	2.9%	-11.0%	-19.0%	22.4µM*	2.6%
Cc1nn(C)cc1CN(C)C(=O)c1cc2nc(-c3ccco3)cc(C(F)(F)F)n2n1	19.3%	0.6%	7.6%	8.6%	35.5µM*	?
Cc1cccc(CS(=O)(=O)c2ncc(Cl)c(C(=O)Nc3nc4ccc(F)cc4s3)n2)c1	/	1.2%	/	/	-28.1%	/
Cc1oc(=O)c(NC(=O)c2ccccc2)cc1C(N)=O	-3.1%	2.9%	-4.8%	-0.2%	-1.0%	/
O=C(Oc1ccc(Cl)c2cccnc12)c1cccnc1	0.3%	-2.2%	?	-0.3%	39.8µM*	-44.5%
CC(=O)C1=C(c2ccc(Cl)c(Cl)c2)N(C(C)=O)n2cnnc2S1	/	2.6%	/	/	10µM*	/
CO[C@H]1C[C@@H]2CC[C@@H](C)[C@@](O)(O2)C(=O)C(=O)N2CCCC[C@H]2C(=O)O[C@H]([C@H](C)C[C@@H]2CC[C@@H](O)[C@H](OC)C2)CC(=O)[C@H](C)C=C(C)[C@@H](O)[C@@H](OC)C(=O)[C@H](C)C[C@H](C)C=CC=CC=C1C	-3.4%	/	/	-10.5%	14.1µM*	-116.5%
Cc1ccc(NC(=O)Cn2nc(-c3ccco3)ccc2=O)cc1Cl	0.8%	-5.3%	4.9%	-0.9%	6.31µM*	10.6%
O=C(OCC(=O)N1CCc2ccccc21)C1=COCCO1	-3.6%	-9.9%	1.8%	-2.9%	22.4µM*	2.7%
COc1ccc(Cn2c(SCc3ccc(C(=O)NC(C)c4ccccc4)cc3)nc3cccnc32)cc1 (stereo not drawn)	/	2.6%	/	/	4.4%	/
O=C(NC(=S)NCc1ccco1)c1ccc(Br)cc1	7.2%	-10.4%	?	5.4%	50.1µM*	1.4%
C/C(=N\Nc1ccc(Cl)c(C(=O)O)c1)c1ccc(Br)s1	4.6%	-12.2%	-12.1%	0.1%	50.1µM*	-43.5%
COc1ccc(OC)c(NC(=O)c2nc(S(=O)(=O)Cc3ccccc3)ncc2Cl)c1	-9.8%	-10.5%	-1.7%	-8.8%	3.16µM*	-5.5%
CCOC(=O)Cn1c(=O)n(C2CCCCC2)c2nc(-c3c(F)cccc3Cl)nc(C(N)=O)c21	/	4.5%	/	/	3.1%	/
COc1cc(CC(C)N)cc2c1OCO2 (stereo not drawn)	/	-13.6%[157 µM]	/	/	/	/
Cc1cccc(CS(=O)(=O)c2ncc(Cl)c(C(=O)NCc3ccccc3)n2)c1	-8.7%	8.1%	-5.2%	0.7%	7.94µM*	-2.5%
